The campaign covered roughly 10,000 compounds. About 320 (3.2%) were called active. Shown is part of a subset that was picked to be rich in actives. A number with no mark means an inactive call. Cut-off read from the data, not from the text of the source: active = CPE inhibition mostly above about 9.1% (no sharp cut-off); inactive = mostly below about 7.2%.
Assay: Dengue virus cytopathic effect inhibitors, cell-based, CPE readout, HTS (AID 540333)
Conditions: Dengue virus CPE inhibition in host cells, at 20 µM; stronger effect = higher value

SMILES	CPE inhibition
Cc1ccccc1C(=O)NCCCCc1ccccc1	0.125%
Cc1onc(-c2c(F)cccc2Cl)c1C(=O)NC(=S)NC1CCSC1=O (configuration not stated)	2.61%
O=C(Nc1nc2ccccc2s1)c1ccc(N2CCCCC2)c([N+](=O)[O-])c1	2.82%
Cc1ccc(NC(=O)Cc2ccc(Cl)c(Cl)c2)cc1S(=O)(=O)N(C)C	11.7% (active)
COc1cc2cc(CN(Cc3cccs3)C(=S)Nc3ccccc3)c(=O)[nH]c2cc1OC	6.21%
CCC(C(=O)OCC(=O)Nc1ccccc1-c1ccccc1)c1ccccc1 (configuration not stated)	4.5%
S=C(c1ccc(-c2ccccc2Cl)o1)N1CCCCC1	2.92%
CCSc1ccc([C@@H]2[C@@H]3C(=O)N(C)C(=O)[C@@H]3[C@]3(C(=O)OC)CCCCN23)cc1	inactive
Cc1ccc(-c2cc3c(n2-c2ccc(C(=O)O)cc2)CCCC3=O)cc1	inactive
COc1cc(C(=O)Nc2nc(-c3ccc(Cl)cc3)c(C)s2)ccc1OCC(=O)Nc1ccc(F)cc1	6.33%
CCOC(=O)c1c(NC(=O)C2(C)Cc3ccccc3C(=O)O2)sc2c1CCCC2 (configuration not stated)	4.8%
CCN(CC)S(=O)(=O)c1ccc2oc(C(=O)N3CCc4ccccc4C3)c(C)c2c1	0.865%
CCOCC(O)CNc1ccccc1 (configuration not stated)	inactive
Cc1ccc(-c2csc(NC(CO)c3nc4ccccc4n3CCOCCO)n2)cc1 (configuration not stated)	0.615%
COC(=O)C1=NN[C@H](C(=O)OC(C)(C)C)[C@H]1c1ccccc1	inactive
Cc1ccccc1NC(=O)CSc1nc(N)c2c3c(sc2n1)CSC(C)(C)C3	15.7% (active)
CCCc1nnc(NC(=O)CCC(=O)N2CCN(C3c4ccccc4-c4ccccc43)CC2)s1	inactive
Cc1ccc(-c2nc(N)sc2CC(=O)OCC(=O)NC2CCCC(C)C2C)cc1 (configuration not stated)	0.74%
C/C(=N\Nc1nc(Cl)c(Cl)cc1Cl)c1ccc(S(=O)(=O)NCc2ccco2)cc1	8.5% (active)
COc1ccc(-c2nn(-c3ccccc3)cc2/C=C(\C#N)S(=O)(=O)c2ccccc2)cc1OC	0.055%
O=S(=O)(c1ccc(Cl)cc1)N1CCN(C(=S)Nc2ccc(F)c(Cl)c2)CC1	13.6% (active)
C/C(=N\NC(=O)CNc1cccc(C(F)(F)F)c1)c1cccc(Br)c1	7.08%
CCOc1cccc(OCCOCCN(C)C)c1	inactive
Cc1ccc(NC(=O)C(c2ccc(Cl)cc2Cl)N2CCCC2)cc1 (configuration not stated)	11.5% (active)

SMILES	CPE inhibition
S=C(NCC1CCCO1)Nc1ccc(Cl)cc1 (configuration not stated)	0.15%
O=C(COC(=O)c1cc(-c2ccccc2Cl)nc2ccccc12)Nc1ncc(C(F)(F)F)cc1Cl	inactive
Cc1ccc(-c2csc3nc(SCC(N)=O)n(Cc4ccccc4)c(=O)c23)cc1	12% (active)
COC(=O)N(NC(=O)C(O)(c1ccccc1)c1ccccc1)c1ccccc1	1.2%
O=C(Cc1c[nH]c2ccccc12)NNC(=O)c1ccccc1	0.335%
Cc1nn(Cc2ccc(C(=O)N3N=C(C(F)F)CC3(O)C(F)F)o2)c(C)c1[N+](=O)[O-] (configuration not stated)	0.095%
O=C1S/C(=C/c2ccccc2)C(=O)N1CC(O)Cn1c2ccccc2c2ccccc21 (configuration not stated)	16.2% (active)
Clc1ccc2nc(-c3ccncc3)cc(-c3ccccc3)c2c1	2.25%
COc1cc(C(=O)NCC(c2cccs2)N(C)C)cc(Cl)c1OC(C)C (configuration not stated)	0.015%
Cc1cc(C)nc(N/N=C/C=C/c2ccccc2)n1	0.52%
O=C(COc1cccc2c1CCN(Cc1ccccc1)C2=O)NCc1ccco1	inactive
C=CCOC(=O)C1=C(C)NC(SCC(N)=O)=C(C#N)C1c1cccs1 (configuration not stated)	0.32%
c1ccc2c(c1)CCN(c1nc(CN3CCOCC3)nc3sc4c(c13)CCCC4)C2	7.32%
CCOC(=O)c1cc(-c2ccccc2)sc1NC(=O)C(C)C	0.57%
CC(=O)c1c(C)[nH]c(C(=O)Nc2nc(-c3ccc(Cl)cc3)cs2)c1C	26.9% (active)
CCn1cc([N+](=O)[O-])c(C(=O)N2N=C(c3ccc(OC)cc3OC)CC2c2ccccc2O)n1 (configuration not stated)	0.7%
O=C(NC(Cc1c[nH]c2ccccc12)C(=O)OCC(=O)c1cccc2ccccc12)c1cccs1 (configuration not stated)	inactive
CC1=CC(C)(C)N(C(=O)CSc2nnc(N)s2)c2ccccc21	0.04%
S=C(Nc1ccc(OCc2ccccc2)cc1)Nc1cccc(Cl)c1Cl	0.45%
O=C(Nc1nc(-c2ccc(Oc3ccccc3)cc2)cs1)C1=COCCO1	10.7% (active)
O=C(CCN1C(=O)c2ccccc2C1=O)C1=NN[C@@H]2C(=O)N(c3cccc(F)c3)C(=O)[C@H]12	1.32%
Cc1cc(C)c(COc2ccc(/C=N/n3c(C)n[nH]c3=S)cc2)c(C)c1	5.91%
CC(=O)c1c(C)[nH]c(C(=O)Nc2nc(-c3ccccc3)c(C)s2)c1C	0.6%

Source: PubChem BioAssay AID540333 (Southern Research Specialized Biocontainment Screening …, 2011)
